Source: PubChem BioAssay (National Center for Advancing Translational Sciences (NCATS))
Cycloheximide cs: Cycloheximide Counterscreen for Small Molecule Inhibitors of Shiga Toxin; cell reporter, cycloheximide protein synthesis inhibition counterscreen; AID 2314, 2010; max response, %; actives 12% (n = 300,000); in the data active = max response mostly above about 13%, no sharp cut-off; inactive = mostly below about 14%; note: read at 38.3 µM for the half of the compounds with a filed dose; 0% is about no effect
FBPA Giardia inh: qHTS Assay for Inhibitors of Fructose-1,6-bisphosphate Aldolase from Giardia Lamblia; actives 0.71% (n = 290,000); purified Giardia FBPA; AID 2451, 2010; A8B2U2; Potency, µM (doses to about 59.6 µM), inactives show at the highest dose activity, negative = inhibition, actives largely listed as inhibitors; note: potency is the fitted concentration of half-maximal effect; % is set by controls: 0 for no effect and ±100 for the full control effect; nearly all actives have a fitted effect of over 55% in size
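Giardia FBPA (40 nM reagent) was preincubated 10 min at RT with compound (up to 57.5 uM final), then substrate plus GAPDH/TPI/NAD/arsenate coupling system with diaphorase/resazurin was added; resorufin fluorescence (525/598 nm) was read after 20 min.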
Tb PYK inh: qHTS of Trypanosoma Brucei Inhibitors; Potency, µM (doses to about 76.8 µM), without a hit: at the top dose activity, negative = inhibition, hits mostly inhibitors; pyruvate kinase (Trypanosoma brucei), Q57TT1; AID 624173, 2012; actives 0.12% (n = 410,000); TbPYK enzyme, Kinase-Glo Plus ATP luminescence, 45 min; note: potency is the fitted concentration of half-maximal effect; % is set by controls: 0 for no effect and ±100 for the full control effect; nearly all actives have a fitted effect of over 50% in size
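Screened from lowest to highest concentration, compounds were pinned into TbPYK/substrate mixtures, and ADP (130 uM final) was added. Plates sat at room temperature for 45 min prior to Kinase-Glo Plus detection by luminescence.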
RE007 growth inh: qHTS Assay for Inhibitors of the HIV-1 protein Vpr. Potency, µM (titrated, usually from 92.2 µM), without a hit: top-dose activity change, negative = less growth, usual class: inhibitors. S. pombe RE007 Vpr strain, BacTiter-Glo ATP luminescence, 24 h. actives 0.21% (n = 360,000). AID 651644, 2012; active = well fitted falling curve with a large enough effect; inconclusive = small, poorly fitted or top-dose-only effect; inactive = no such curve, though single readings can be large or run the other way; note: potency is the fitted concentration of half-maximal effect; % is set by controls: 0 for no effect and ±100 for the full control effect; nearly all actives have a fitted effect of over 50% in size
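Fission yeast RE007 carrying one integrated HIV-1 vpr copy, seeded at OD 0.01 in PMG+AL medium with 23 nL pinned compound. Grown 24 h at 30 degrees; viability read by BacTiter-Glo luminescence after 5 min.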
Shiga inhibitor: A qHTS for Small Molecule Inhibitors of Shiga Toxin; Vero cells, Shiga toxin protein synthesis inhibition reporter; inhibition, % at 38.7 µM; actives 9.2% (n = 290,000); AID 2315, 2010; in the data active = inhibition mostly above about 28%, no sharp cut-off; inactive = mostly below about 43%; note: 0% is about no effect
LmPK inhibitor: qHTS Assay for Inhibitors of Leishmania Mexicana Pyruvate Kinase (LmPK) | purified LmPK, Kinase-Glo ATP luminescence, 1 h | Potency, µM (highest dose often 57.5 µM), for inactives: top-dose activity change, negative = inhibition, most hits filed as inhibitors | Q27686 | actives 0.37% (n = 290,000); note: potency is the fitted concentration of half-maximal effect; % is set by controls: 0 for no effect and ±100 for the full control effect
Target sequence (Q27686 whole entry, looked up): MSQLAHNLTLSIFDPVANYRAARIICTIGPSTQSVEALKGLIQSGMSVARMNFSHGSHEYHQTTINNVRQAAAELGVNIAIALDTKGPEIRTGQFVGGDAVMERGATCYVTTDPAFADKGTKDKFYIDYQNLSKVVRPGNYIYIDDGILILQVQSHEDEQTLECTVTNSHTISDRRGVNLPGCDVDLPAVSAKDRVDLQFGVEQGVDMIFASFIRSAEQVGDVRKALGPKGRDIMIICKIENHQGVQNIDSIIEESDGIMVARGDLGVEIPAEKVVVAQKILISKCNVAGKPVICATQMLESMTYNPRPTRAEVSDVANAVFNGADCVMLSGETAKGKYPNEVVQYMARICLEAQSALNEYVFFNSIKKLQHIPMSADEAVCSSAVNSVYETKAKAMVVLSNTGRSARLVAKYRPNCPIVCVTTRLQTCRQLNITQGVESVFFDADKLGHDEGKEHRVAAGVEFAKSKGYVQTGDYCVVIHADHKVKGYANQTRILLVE
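ATP generated from ADP (0.1 mM) and PEP (0.5 mM) by 0.1 nM LmPK over 1 h at room temperature (pH 7.2 imidazole buffer) was detected by coupled luciferase luminescence. Values were normalized to uninhibited and no-enzyme wells.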
Active calls of the source: *; [ ] = another dose, or the depositor's remark. The full list was thinned out, with hits kept by preference. Unless noted, calls come from the whole dose curve; as a rule, active = well fitted curve in the direction sought with a large enough effect; inconclusive = small, poorly fitted or top-dose-only effect, or another doubt; inactive = no such curve, though single readings can be large; an effect the other way counts as inactive or inconclusive.

`Cc1ccc(C)c(NC(=O)Cn2cc(C(=O)C3CC3)c3ccccc32)c1` gave Cycloheximide cs 10, FBPA Giardia inh 2%, Tb PYK inh 0%, RE007 growth inh 10%, Shiga inhibitor -11 and LmPK inhibitor 3%.
For Cc1occc1C(=O)NNC(=S)NCc1ccc(Cl)cc1 the results were Cycloheximide cs 28*, FBPA Giardia inh 1%, Tb PYK inh -6%, RE007 growth inh 13%, Shiga inhibitor 28 and LmPK inhibitor -1%.
`O=C1NC(=O)/C(=C\c2ccc(Br)o2)S1` gave Cycloheximide cs 23*, FBPA Giardia inh -13%, Tb PYK inh -12%, Shiga inhibitor 20* and LmPK inhibitor 2%.
`CC(C(=O)N1CCCCC1)n1sc2ccccc2c1=O` (stereo unspecified) gave Cycloheximide cs 31*, FBPA Giardia inh 7%, Tb PYK inh -10%, RE007 growth inh -6%, Shiga inhibitor 67* and LmPK inhibitor 1%.
Cc1cc(C)cc(C(=O)Nc2cccnc2Cl)c1 was read as Cycloheximide cs -4, FBPA Giardia inh -7%, Tb PYK inh 1%, RE007 growth inh -2%, Shiga inhibitor -5 and LmPK inhibitor -4%.
`Cc1c(/C=C/C(=O)c2ccccc2O)cnn1C` gave Cycloheximide cs 71*, FBPA Giardia inh 9%, Tb PYK inh -13%, RE007 growth inh inconclusive, Shiga inhibitor active and LmPK inhibitor -28%.
For O=C(NCc1cccs1)C12CC3CC(CC(C3)C1)C2 the results were Cycloheximide cs -1, FBPA Giardia inh 3%, Tb PYK inh -22%, RE007 growth inh 26%, Shiga inhibitor 21 and LmPK inhibitor 1%.
Screening O=C1c2ccccc2NC2(CCCC2)N1N=C1CCCC1 returned Cycloheximide cs 29*, FBPA Giardia inh 0%, Tb PYK inh -7%, RE007 growth inh -9%, Shiga inhibitor 74* and LmPK inhibitor 1%.
Screening O=C(Nc1nnc(C2CC2)s1)c1ccc(Cl)nc1 returned Tb PYK inh 0% and RE007 growth inh -15%.
`CN(C)S(=O)(=O)N(CC(=O)NCCSCc1ccccc1Cl)c1ccccc1` gave Tb PYK inh -1%.
`CC(=O)Nc1cccc(-c2csc(N)n2)c1` gave Cycloheximide cs -2, FBPA Giardia inh 1%, Tb PYK inh -3%, RE007 growth inh -12%, Shiga inhibitor 30 and LmPK inhibitor 0%.
`Cc1cccc(-c2noc(-c3cc(C(C)C)[nH]n3)n2)c1` gave Tb PYK inh 5%.
O=C(Nc1nc2ccc(S(=O)(=O)N3CCCCC3)cc2s1)c1ccncc1 was read as Cycloheximide cs -4, FBPA Giardia inh 8%, Tb PYK inh 6%, RE007 growth inh 5%, Shiga inhibitor 2 and LmPK inhibitor -3%.
For COc1ccccc1N1CCN(CC(=O)Nc2c(C)n(C)n(-c3ccccc3)c2=O)CC1 the results were Cycloheximide cs -5, FBPA Giardia inh inconclusive, Tb PYK inh 4%, RE007 growth inh 9%, Shiga inhibitor -16 and LmPK inhibitor -4%.
For COc1ccc2ncc3c(-c4ccc(C)c(C)c4)nn(CC(=O)NC4CCCCC4)c3c2c1 the results were Tb PYK inh 1%.
For COCCNC(=O)c1c[nH]c2ccc(S(=O)(=O)N(C)c3ccc(C)c(C)c3)cc2c1=O the results were Cycloheximide cs 22*, FBPA Giardia inh 9%, Tb PYK inh -5%, RE007 growth inh -12%, Shiga inhibitor 43 and LmPK inhibitor 0%.
`O=C(CSc1ncccc1-c1nc2ccccc2[nH]1)NCc1ccco1` gave Cycloheximide cs 40*, FBPA Giardia inh -26%, Tb PYK inh -25%, RE007 growth inh -7%, Shiga inhibitor 56* and LmPK inhibitor 5%.
Screening O=C(CCCCCN1C(=O)[C@@H]2Cc3ccccc3CN2C1=O)Nc1ccccc1Cl returned Cycloheximide cs 30*, FBPA Giardia inh -8%, Tb PYK inh 29%, RE007 growth inh -4%, Shiga inhibitor 30 and LmPK inhibitor 2%.
`CCN(CC(=O)Nc1cccc(OC)c1)CC(=O)Nc1cccc2ccccc12` gave Tb PYK inh 2% and RE007 growth inh -6%.
`CC1=CN2C(=N)/C(=C/c3ccc(Sc4ccc(C)cc4)o3)C(=O)N=C2S1` gave Cycloheximide cs 23*, FBPA Giardia inh 20%, Tb PYK inh -14%, RE007 growth inh 8%, Shiga inhibitor active and LmPK inhibitor 4%.
N#C/C(=C\c1ccc(Cl)cc1Cl)c1nc(-c2cccc(Cl)c2)cs1 was read as Tb PYK inh 1%.
For Cc1ccc(-c2nc(CNC(=O)c3ccco3)cs2)cc1 the results were Cycloheximide cs 39, Tb PYK inh 4%, RE007 growth inh 11%, Shiga inhibitor 85* and LmPK inhibitor -11%.
CC(=O)c1ccc(NC(=S)NC(=O)/C=C/c2ccccc2)cc1 was read as Cycloheximide cs 24*, FBPA Giardia inh 1%, Tb PYK inh -8%, RE007 growth inh 6%, Shiga inhibitor 38* and LmPK inhibitor -2%.
O=C(Nc1ccccc1)c1cc(C2COCCN2C(=O)CCCc2ccccc2)on1 (stereo unspecified) was read as Tb PYK inh 0% and RE007 growth inh 11%.
Screening CCC(C(=O)Nc1ccc(C(C)C)cc1)n1nc(C)n2c(cc3cc(C)ccc32)c1=O (stereo unspecified) returned Tb PYK inh -1%.
O=C(Nc1ccc(F)c(Cl)c1)c1cc(C2CCCCN2C(=O)c2cccs2)on1 (stereo unspecified) was read as Tb PYK inh -1% and RE007 growth inh 8%.
`COc1ccc(OC)c(/C=N/N=C2\SCC(=O)N2Cc2ccco2)c1` gave Cycloheximide cs 18*, FBPA Giardia inh 1%, Tb PYK inh -12%, Shiga inhibitor 2 and LmPK inhibitor 1%.
Cc1ccc(NC(=O)N(C)c2ccccc2)cc1 was read as Cycloheximide cs 17*, FBPA Giardia inh 9%, Tb PYK inh -2%, RE007 growth inh 9%, Shiga inhibitor 48* and LmPK inhibitor 1%.
`Cc1cc(C(=O)N/N=C2\CC(=O)CC(C)(C)C2)c(C)n1-c1ccccc1` gave Cycloheximide cs 87*, FBPA Giardia inh -24%, Tb PYK inh 2%, RE007 growth inh 15%, Shiga inhibitor 89* and LmPK inhibitor 5%.
`COc1ccc(/C=C/c2nc3cc(-c4ccccc4)ccc3o2)cc1O` gave Cycloheximide cs 97*, FBPA Giardia inh 0%, Tb PYK inh -6%, RE007 growth inh -9%, Shiga inhibitor 100* and LmPK inhibitor 7%.
CCCOc1cccc(C2c3c(-c4ccccc4O)n[nH]c3C(=O)N2Cc2ccco2)c1 (stereo unspecified) was read as Tb PYK inh 1%.
